Reference: PubChem BioAssay AID893 (National Center for Advancing Translational Sciences (NCATS), 2007)
Out of some 75,000 compounds screened, about 5,700 (7.6%) were called active. Another 7% or so got no clear call; they are omitted. The sample holds actives, similar compounds and a random draw of the others, so the mix is not that of the screen. A number with no mark means an inactive call. Calls follow the shape of the dose curve; as a rule, active = well fitted inhibition curve with a large enough effect; inconclusive = small, poorly fitted or top-dose-only effect; inactive = no such curve, though single readings can be large or run the other way.

biological target: 3-hydroxyacyl-CoA dehydrogenase type-2 (Homo sapiens) (UniProt Q99714); test: qHTS Assay for Inhibitors of HSD17B4, hydroxysteroid (17-beta) dehydrogenase 4; settings: recombinant HSD17B10, NADH fluorescence kinetic; series mostly up to 57.1 µM; activity change, negative = inhibition: at the top concentration;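 also: the protocol describes HADH2 (HSD17B10) and not the HSD17B4 of the title; nearly all actives have a fitted effect of over 70% in size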
In short: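 20 nM HADH2, pH 9.0 Tris/Tween; cpd preinc 15 min RT; start w/ 1 mM NAD+ + 90 uM b-hydroxybutyryl-CoA; kinetic fluor ex360/em450 q30s x 4 min; delta last-first.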
% is scaled to controls: 0 for no effect and ±100 for the full control effect; potency is read from the fitted curve at half-maximal effect.

Compound | activity change, negative = inhibition | Potency
CC1C(O)CC2C(C(=O)O)=CO[C@@H](O[C@H]3OC(CO)C(O)C(O)C3O)C21 (some centres not stated) | -1.35% | 
O=C(Nc1ccccc1N1CCCCC1)c1cccc(F)c1 | -4.57% | 
COC(=O)c1cnn2c(C(F)(F)F)cc(-c3ccco3)nc12 |  | 25.1 µM (active)
COc1cc(-c2nc(-c3ccncc3)no2)cc(OC)c1OC | -1.31% | 
C=C(C)Cn1c(N2CCN(CC)CC2)nc2c1c(=O)[nH]c(=O)n2C | 1.14% | 
COc1cc(NC(=O)N2CCOCC2)cc(OC)c1 | 5.87% | 
CN1CC(=O)N=C1N | -0.833% | 
O=C(CS(=O)(=O)c1cn(Cc2cccc(F)c2)c2ccccc12)N1CCCCC1 | 2.43% | 
COC(=O)N1CCC2(CCCN(Cc3ccccc3OC)C2)CC1 | -0.535% | 
O=C(Nc1ccc2c(c1)OCCO2)C1CCCN(c2ncccn2)C1 (configuration not stated) | 1.15% | 
Cc1ccc(C(=O)NCCNS(=O)(=O)c2ccccc2)cc1 | 7.56% | 
CCOC(=O)n1c(SCC(=O)N(CC)CC)nc2ccccc21 | 3.57% | 
CO/N=C\[C@@H](C)[C@H](OCc1ccccc1)C(C)C | -1.19% [at 11.4 µM] | 
CCOCCCNC(=O)c1c[nH]c2cc(C)ccc2c1=O | -2.6% | 
O=C(Nc1ccccc1)N[C@H]1C[C@H](C(=O)O)Nc2cc(Cl)cc(Cl)c21 | -2.74% | 
C=CCn1c(N)c(C(=O)OCC(C)C)c2nc3ccccc3nc21 |  | 31.6 µM (active)

Compound | activity change, negative = inhibition | Potency
O=C1c2ccccc2C(=O)N1CCCSc1ccccc1 | -1.64% [at 11.4 µM] | 
COc1ccc(N(CC(=O)NC2CCCCCCC2)S(=O)(=O)c2c(C)nn(C)c2C)cc1 | -1.12% | 
CC(C)CCNC(=O)CCNS(=O)(=O)c1ccc(Cl)cc1 | 10.5% | 
O=C1OC(C(O)CO)C(O)=C1O (configuration not stated) | 7.41% | 
COc1ccc(N2C(=O)C3CCCN3C2c2cc(OC)c(OC)cc2OC)cc1 (configuration not stated) | 3.49% | 
O=C(NCc1ccco1)C1CCCN(S(=O)(=O)c2cccc3nonc23)C1 (configuration not stated) | -23.9% | 
COc1ccccc1-c1nnc(SCC(=O)Nc2cc(C)on2)o1 | 1% | 
CC(=O)c1cc2c(cc1N)OCO2 | 3.78% | 
CCCCC(=O)Nc1ccc2c(c1)OCCO2 | 8.43% | 
O=C(O)c1c(Br)c(Br)c(Br)c(Br)c1C1c2ccc(O)cc2Oc2cc(O)ccc21 |  | 0.794 µM (active)
CN1C(=O)c2ccc(NC(=O)C3CCCCC3)cc2C1=O |  | 25.1 µM (active)
CC1(C)CC(=O)C(C=NCCC2=CCCCC2)=C(O)C1 |  | 31.6 µM (active)
COc1ccc(-c2ccnc(SCC(=O)N3CCOCC3)n2)cc1 |  | 25.1 µM (active)
NC(=NC(=O)c1ccccc1)C1=C(O)CCC1=O | 2.94% | 
COC(=O)c1ccccc1NC(=O)c1cncc(Br)c1 | 4% | 
COCCNc1ncnc2ccc(-c3cccnc3)cc12 |  | 31.6 µM (active)
